Here are results for eight molecules from article PMC11102866, “Nucleosome-bound NR5A2 structure reveals pioneer factor mechanism by DNA minor groove anchor competition”.

Changes are numbered by the printed parent chain. In names and notes the source's numbering stands.

In test [1] the target is NR5A2 wild type;histone octamer (Homo sapiens;, UniProt O00482;C0HKE1;Q6ZWY9;P84244;P62806 1-541;2-130;2-126;2-136;2-103, |). Kind of test: SeEN-seq (EMSA of nucleosome library followed by sequencing); 0.8 uM human NR5A2; 20 mM Tris-HCl pH 7.5, 120 mM NaCl, 1 mM MgCl2, 10 uM ZnCl2, 1 mM DTT, 100 ug/ml BSA, room temperature, 30 min; 0.1 uM nucleosome library; high values mean tight binding. A general note: A gel shift assay detects complexes by their altered migration in electrophoresis.

Test [2] concerns the target mouse Nr5a2 wild type;histone octamer (Mus musculus;, UniProt P45448;C0HKE1;Q6ZWY9;P84244;P62806 1-560;2-130;2-126;2-136;2-103, |). Description: SeEN-seq (EMSA of nucleosome library followed by sequencing); 1.2 uM mouse Nr5a2; 20 mM Tris-HCl pH 7.5, 120 mM NaCl, 1 mM MgCl2, 10 uM ZnCl2, 1 mM DTT, 100 ug/ml BSA, room temperature, 30 min; 0.1 uM nucleosome library; high values mean tight binding.

B1: 46 (nucleosome)
DNA 1: ATCCTGGAGAATCCCGGTGCCGAGGCCGCTCAATTGGTCGTAGACAGCTCAAGGCCAGCTTAAACGCACGTACGCGCTGTCCCCCGCGTTTTAACCGCCAAGGGGATTACTCCCTAGTCTCCAGGCACGTGTCAGATATATACATCCTGTGAT
DNA 2: ATCACAGGATGTATATATCTGACACGTGCCTGGAGACTAGGGAGTAATCCCCTTGGCGGTTAAAACGCGGGGGACAGCGCGTACGTGCGTTTAAGCTGGCCTTGAGCTGTCTACGACCAATTGAGCGGCCTCGGCACCGGGATTCTCCAGGAT
modifications: reconstituted with mouse histones H2A, H2B, H3.3 and H4
On to B1, for which the binding signal in test [1] is 0.748 log2 enrichment (bound/unbound, relative to Widom 601); in test [2], 0.651 log2 enrichment (bound/unbound, relative to Widom 601).

B2: 49 (nucleosome)
DNA 1: B1 DNA 1 with A51T, A52T, G53C, G54A, C55A, C56G, A57G, G58C, T60A
DNA 2: B1 DNA 2 with A94T, C96G, T97C, G98C, G99T, C100T, C101G, T102A, T103A
modifications: reconstituted with mouse histones H2A, H2B, H3.3 and H4
Consider B2, for which the binding signal is 1.14 log2 enrichment (bound/unbound, relative to Widom 601) in test [1] and 1.11 log2 enrichment (bound/unbound, relative to Widom 601) in test [2].

B3: 51 (nucleosome)
DNA 1: B1 DNA 1 with A51T, G54T, C56A, C59G, T60C, T61C
DNA 2: B1 DNA 2 with A93G, A94G, G95C, G98T, C100A, T103A
modifications: reconstituted with mouse histones H2A, H2B, H3.3 and H4
As for B3, the binding signal in test [1] was 0.595 log2 enrichment (bound/unbound, relative to Widom 601); in test [2], 0.567 log2 enrichment (bound/unbound, relative to Widom 601).

B4: 52 (nucleosome)
DNA 1: B1 DNA 1 with A51T, G54C, C55T, G58A, C59G, T60G, T61C, A62C
DNA 2: B1 DNA 2 with T92G, A93G, A94C, G95C, C96T, G99A, C100G, T103A
modifications: reconstituted with mouse histones H2A, H2B, H3.3 and H4
B4: the binding signal is 0.917 log2 enrichment (bound/unbound, relative to Widom 601) in test [1] and 1.16 log2 enrichment (bound/unbound, relative to Widom 601) in test [2].

B5: 48 (nucleosome)
DNA 1: B1 DNA 1 with A51T, A52C, G53A, G54A, C55G, C56G, A57C, G58C, C59A
DNA 2: B1 DNA 2 with G95T, C96G, T97G, G98C, G99C, C100T, C101T, T102G, T103A
modifications: reconstituted with mouse histones H2A, H2B, H3.3 and H4
For B5, the binding signal in test [1] was 0.867 log2 enrichment (bound/unbound, relative to Widom 601); in test [2], 0.815 log2 enrichment (bound/unbound, relative to Widom 601).

B6: 50 (nucleosome)
DNA 1: B1 DNA 1 with A51T, G53T, G54C, C55A, C56A, A57G, T60C, T61A
DNA 2: B1 DNA 2 with A93T, A94G, T97C, G98T, G99T, C100G, C101A, T103A
modifications: reconstituted with mouse histones H2A, H2B, H3.3 and H4
On to B6, for which the binding signal in test [1] was 0.992 log2 enrichment (bound/unbound, relative to Widom 601); in test [2], 1.01 log2 enrichment (bound/unbound, relative to Widom 601).

B7: 47 (nucleosome)
DNA 1: B1 DNA 1 with C50T, A51C, G53A, C55G, A57C, G58A
DNA 2: B1 DNA 2 with C96T, T97G, G99C, C101T, T103G, G104A
modifications: reconstituted with mouse histones H2A, H2B, H3.3 and H4
For the molecule B7, the binding signal in test [1] was 1.01 log2 enrichment (bound/unbound, relative to Widom 601); in test [2], 1.07 log2 enrichment (bound/unbound, relative to Widom 601).

B8: 7 (nucleosome)
DNA 1: ATCCTGGAGTCAAGGCCAGCCGAGGCCGCTCAATTGGTCGTAGACAGCTCTAGCACCGCTTAAACGCACGTACGCGCTGTCCCCCGCGTTTTAACCGCCAAGGGGATTACTCCCTAGTCTCCAGGCACGTGTCAGATATATACATCCTGTGAT
DNA 2: ATCACAGGATGTATATATCTGACACGTGCCTGGAGACTAGGGAGTAATCCCCTTGGCGGTTAAAACGCGGGGGACAGCGCGTACGTGCGTTTAAGCGGTGCTAGAGCTGTCTACGACCAATTGAGCGGCCTCGGCTGGCCTTGACTCCAGGAT
modifications: reconstituted with mouse histones H2A, H2B, H3.3 and H4
As to B8, the binding signal in test [1] was 2.59 log2 enrichment (bound/unbound, relative to Widom 601); in test [2], 2.08 log2 enrichment (bound/unbound, relative to Widom 601).
